An excerpt weighted towards active compounds, which were near 3.7% of everything screened.
Autofluor counter – compound fluorescence in toxin protease inhibitor counterscreen | fluorescence intensity (no concentration beside the values) | compound autofluorescence counterscreen, microsphere flow cytometry; active compounds read high | actives 3.1% (n = 360,000); in the data active means fluorescence intensity above about 16000; inconclusive means no clear call, values can overlap the other calls
MazEF act – increases E. coli MazEF RNase cleavage of RNA; P0AE70; FAM/BHQ RNA-DNA oligo cleavage fluorescence, 5 h; activation, % at 20 µM; actives 0.32% (n = 350,000); AID 504720; in the data active means activation above about 50%
Target sequence (P0AE70 whole entry, looked up): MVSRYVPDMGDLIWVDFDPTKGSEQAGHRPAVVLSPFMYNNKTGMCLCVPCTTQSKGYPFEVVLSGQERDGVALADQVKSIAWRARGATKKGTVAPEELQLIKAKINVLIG
Anthrax LF inh2 – inhibitors of Bacillus anthracis lethal factor protease | P15917 | actives 0.12% (n = 360,000) | AID 588501 | inhibition, % at 10 µM | multiplex microsphere protease cleavage assay, LF; further: plate controls were buffer without enzyme for full effect and enzyme alone for no effect
BoNT-F LC inh – BoNT F light chain protease inhibition | Multiplex microsphere protease cleavage assay, flow cytometry | inhibition, % at 10 µM | actives 0.22% (n = 360,000) | AID 588497; in the data active means inhibition above about 35%, passing the limit was not always enough; inconclusive means no clear call, values can overlap the other calls; further: plate controls were buffer without enzyme for full effect and enzyme alone for no effect
BoNT A protease – blocks Botulinum neurotoxin A light chain protease; multiplex microsphere protease substrate cleavage, flow cytometry; inhibition, % at 10 µM; actives 0.17% (n = 360,000); further: plate controls were buffer without enzyme for full effect and enzyme alone for no effect
* marks the source's active call; other numbers are inactive results; u = inconclusive; x = not tested or not shown. Unless noted, no stated cut-off is given here; in the data, active means inhibition above about 30%; inconclusive means no clear call, values can overlap the other calls; inactive means below that.

SMILES	Autofluor counter	MazEF act	Anthrax LF inh2	BoNT-F LC inh	BoNT A protease
COC(=O)c1ccccc1NC(=O)NCc1ccncc1	2647	114*	-1	-2	0
CCc1nc2ccc(C(=O)N(CC)CCN(C)C)cn2c1N(C)C(=O)c1cccc(OC)c1	3907	x	-6	-5	0
Cc1cccc(C)c1OCC(=O)N/N=C/c1cccnc1	3588	-10	-9	9	0
CS(=O)(=O)N1CCC(Oc2ccccc2C(=O)NC(C2CC2)C2CC2)CC1	3283	11	-4	-5	-1
COc1ccc(OC)c(C2NC(=O)NC(C)=C2C(=O)OCc2ccccc2)c1 (stereo not given)	3154	5	-10	17	6
CCc1nc2ccccc2c(C(=O)O)c1C	22245*	8	4	4	3
CC1CN(C(=O)c2cc(F)c(F)cc2Cl)CC(C)O1 (stereo not given)	9582	12	-2	-2	1
COc1ccc(C2=NOC(C(=O)NCc3ccc(F)cc3)C2)cc1 (stereo not given)	10404	5	-4	2	0
O=C(NC(=S)NNC(=O)c1cccs1)c1ccco1	23561*	-4	-1	-2	-3
CC(C)(C)c1ccc(Oc2ccc(NC(=O)c3ccccc3C(=O)O)cn2)cc1	3836	-14	u	48*	-4
COc1ccc(CNC(=O)[C@H](C)NC(=O)C2CCN(S(=O)(=O)c3ccc(F)cc3)CC2)cc1	5270	2	1	-2	-2
CCCOc1ccc(NC(=O)CC2C(=O)N(CC)C(=S)N2Cc2cccs2)cc1 (stereo not given)	21389*	2	-4	-8	-4
COC(=O)CSc1nc(N)c(C#N)c(CC(C)C)c1C#N	2169	-3	1	9	0
CC(C)(Oc1ccc(Br)cc1Cl)C(=O)Nc1ccon1	5251	2	-1	5	4
O=C(CSc1nnnn1-c1ccc(Cl)cc1)N1CCc2ccccc2C1	21981*	-8	2	3	1
COc1cc(OC)c(C2C(C(=O)N3CCOCC3)=C(C)NC3=C2C(=O)CC(C)(C)C3)cc1OC (stereo not given)	8576	5	5	4	2
COc1ccc(Nc2ccc3c(c2)=NC2(CCCCC2)[N+]=3[O-])cc1	7525	3	-10	-12	0
COC(=O)c1c(C)nc2ccccc2c1C(=O)O	2245	-5	0	-1	0
COc1ccc(N2CS(=O)(=O)/C(=C/N(C)C)C2=O)cc1	20727*	-5	-3	0	0
COC(=O)CN(C)C1CC(=O)N(c2ccc(Cl)cc2)C1=O (stereo not given)	22599*	6	0	-2	0
O=S(=O)(Nc1ccc(Cc2ccncc2)cc1)c1ccc(Br)s1	16939*	4	-1	-2	-1
O=C(O)C1C2CCCCC2=C2CCCCC2C1C(=O)O (stereo not given)	18813*	-9	0	3	u
COc1ccc2c(c1)SCC(=O)N2C	21232*	3	2	-2	-5
Nc1nncn1C(=O)c1c(Cl)cccc1Cl	17890*	-1	1	3	5
Cc1noc(C)c1S(=O)(=O)Nc1ccc2c(c1)C(=O)N([C@H](C)CO)C[C@H](C)[C@@H](CN(C)C(=O)NC1CCCCC1)O2	3029	2	0	2	0
SMILES	Autofluor counter	MazEF act	Anthrax LF inh2	BoNT-F LC inh	BoNT A protease
COCCNC(=O)Cn1cc(/C=C(\C#N)C(=O)NC2CCCC2)c2ccccc21	3798	-3	-4	u	2
COc1ccc(NC(=O)C2CCN(C(=O)NCc3ccccc3)CC2)cc1	16148*	11	-2	2	1
O=C1Nc2ccccc2N=C(c2ccc3c(c2)OCO3)C1N(C(=O)c1ccc2ccccc2c1)C1CC1 (stereo not given)	5586	x	-10	-15	-1
CCN(CC)C(=O)[C@H]1C[C@H](CC(=O)NCc2cccc(C(F)(F)F)c2)C(=O)N2CCc3c([nH]c4cc(-c5ccco5)ccc34)[C@]12C	3776	11	-10	-4	0
Cc1cc([N+](=O)[O-])nn1CCCC(=O)NCc1ccc(F)cc1	3668	-11	-1	-2	0
CC1=C(C(=O)Nc2ccccc2)C(c2cccnc2)n2nc(-c3cccnc3)nc2N1 (stereo not given)	22749*	4	-2	2	-1
CCOC(=O)N1CCC(NC(=O)c2ccc(CNS(=O)(=O)c3ccc(F)cc3)cc2)CC1	17979*	-6	-2	-7	-8
COC(=O)c1ccc(NC(=O)CSc2nnc(C)n2-c2ccccc2)cc1	19301*	-3	-8	13	9
N=c1oc2ccc3ccccc3c2cc1-c1nc(-c2ccccc2)cs1	7671	-38	32*	23	34*
Cc1ccc(Cl)c(NC(=O)COC(=O)c2cc[n+]([O-])cc2)c1Cl	2815	-2	-5	1	1
CN(c1ccccc1)S(=O)(=O)c1ccc(C(=O)N2CCN(c3ccccc3F)CC2)cc1	x	2	x	x	x
O=C1CC(N2CCC(c3nc4ccccc4o3)CC2)C(=O)N1c1cc(Cl)cc(Cl)c1 (stereo not given)	22844*	2	-1	-1	1
C=CCn1c(CNC(=O)c2ccco2)nnc1SCC(=O)Nc1cccc(Br)c1	24230*	5	0	-2	-2
Cc1onc(-c2ccccc2Cl)c1C(=O)O/N=C(\N)c1cccc([N+](=O)[O-])c1	3790	10	-6	-6	0
CCOC(=O)Cn1c(=O)oc2cc(S(=O)(=O)Nc3cc(OCC)ccc3OCC)ccc21	16486*	-3	-3	-3	u
CCC(C)(C(=O)NC1CCCC1)N(C(=O)c1cnccn1)c1c(C)n(C)n(-c2ccccc2)c1=O (stereo not given)	21671*	-4	0	3	u
CC(C)(C)c1cc(C(=S)N2CCN(CCO)CC2)cc(C(C)(C)C)c1O	23211*	1	-4	0	1
Cc1ccc(Nc2nc(-c3ccc(S(=O)(=O)N4CCCC4)cc3)cs2)cc1C	25361*	1	-5	-9	-4
COc1ccccc1-c1cc(C(=O)Nc2c(C)n(C)n(-c3ccccc3)c2=O)no1	16484*	3	-3	0	u
O=C(CSc1nnc(-c2ccc(Cl)cc2)n1-c1ccccc1)N/N=C/c1ccccc1C(=O)O	4314	-6	-2	41*	4
Cc1cc(C)cc(Nc2nc(-c3ccc(S(=O)(=O)N4CCCC4)cc3)cs2)c1	1864	5	-2	-16	-2
C=CCn1c(Cc2csc(N)n2)nnc1SCC(=O)OCC	22718*	10	0	-2	2
CCOC(=O)C1C2C=CC3(CN(Cc4cccs4)C(=O)C13)O2 (stereo not given)	2963	1	4	5	1
COC(=O)c1ccc(C(=O)OC)c(NC2=NS(=O)(=O)c3ccccc32)c1	23866*	0	-7	-2	-2
CC1CN(CC(=O)NCc2ccc(Cl)cc2)CC(C)O1 (stereo not given)	3391	-10	2	-19	0
Cc1cc(OCC(=O)O)c2c3c(c(=O)oc2c1)CCCC3	3526	2	-3	-9	0
Cc1cc(C)cc(CC2CC(=O)N(c3cc(C)on3)C2=O)c1 (stereo not given)	19958*	-4	1	0	0
